Only some compounds are listed: those with a hit (about 21% of all), similar ones and a draw of the others.
DRD3 antagonist – antagonists of human D3 dopamine receptor | D3R cells, DiscoveRx beta-arrestin luminescence, antagonist mode; active compounds read low | max response, negative = inhibition, % | 2.5% of 360,000 active | AID 652054; in the data active = max response below about -50%; inconclusive = no clear call, values can overlap the other calls
Target sequence (P35462 whole entry, looked up): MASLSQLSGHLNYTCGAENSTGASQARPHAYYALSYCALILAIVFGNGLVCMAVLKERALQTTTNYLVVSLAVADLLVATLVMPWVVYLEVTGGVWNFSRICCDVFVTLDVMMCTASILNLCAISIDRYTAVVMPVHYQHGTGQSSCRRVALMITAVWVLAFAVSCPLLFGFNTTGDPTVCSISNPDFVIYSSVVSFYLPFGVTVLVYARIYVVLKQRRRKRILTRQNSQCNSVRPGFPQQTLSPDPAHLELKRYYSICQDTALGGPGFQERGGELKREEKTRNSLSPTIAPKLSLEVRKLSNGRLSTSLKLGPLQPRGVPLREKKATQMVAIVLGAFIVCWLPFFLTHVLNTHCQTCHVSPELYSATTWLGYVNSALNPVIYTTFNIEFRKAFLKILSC
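Cells expressing the human receptor were seeded at 1500 cells/well, incubated overnight at 37 degrees C in 5% CO2, then exposed to library compounds with dopamine controls for 90 minutes at 37 degrees C before luminescent detection.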
DT40 TDP1 no CPT – qHTS for Inhibitors of human tyrosyl-DNA phosphodiesterase 1 (TDP1): qHTS in cells in absence of CPT; DT40 Tdp1-/- hTDP1 cells, no CPT, ATP luminescence, 48 h; Potency, µM (titrated, usually from 46.2 µM), most hits filed as inhibitors; 15% of 420,000 active; AID 686978, 2013; also: nearly all actives have a fitted effect of over 55% in size
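Chicken DT40 Tdp1-/- cells stably complemented with human TDP1 were seeded at 400 cells/well with DMSO in place of 20 nM camptothecin. After compound pinning, cells grew at least 48 hr at 37 °C; viability read by CellTiter-Glo luminescence.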
IL1B secr inh – inflammasome signaling inhibition, IL-1 beta readout. THP-1 LPS/ATP IL-1B secretion, AlphaLISA, 16 h; active compounds read low. activity change, % at 57.5 µM. 4.7% of 360,000 active; in the data active = activity change below about -50%; inconclusive = mostly about -30% to -49%
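Secreted IL-1B measured by AlphaLISA bead assay after 16 h compound exposure of THP-1 cells; compounds (final up to 57.5 uM) added 1 h before LPS (250 ng/mL) and ATP (1.25 mM) stimulation; lower signal means less secretion.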
TDP1 cell CPT – DT40-hTDP1 cell growth loss with CPT; chicken DT40 Tdp1-/-;hTDP1 cells + 20 nM CPT, ATP luminescence, 48 h; Potency, µM (highest dose often 46.2 µM), actives largely listed as inhibitors; 12% of 420,000 active; AID 686979; also: nearly all actives have a fitted effect of over 55% in size
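Cell growth measured by CellTiter-Glo luminescence after a minimum 48 h, 37 C compound exposure with 20 nM CPT in Tdp1-knockout DT40 cells stably expressing hTDP1, seeded 400/well; qHTS titration format.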
DRD3 agonist – agonists of human D3 dopamine receptor; AID 652048; D3R DiscoveRx beta-arrestin cells, luminescence, 90 min; 0.58% of 410,000 active; max activation, %; P35462; in the data active = max activation above about 30%
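Cells at 1500/well, incubated overnight, then treated with pinned compounds (dopamine as control) for 90 min at 37 degrees C. DiscoveRx reagent added for 30 - 60 minutes at room temperature; luminescence read.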
ClpP mod – qHTS Assay for Activators of ClpP; ATP-dependent Clp protease proteolytic subunit (Bacillus subtilis (strain 168)), P80244; purified B. subtilis ClpP, FRET peptide cleavage, 20 min; Potency, µM (highest dose often 57.5 µM); 1.9% of 340,000 active; AID 651965, 2013; active = well fitted falling curve with a large enough effect; inconclusive = small, poorly fitted or top-dose-only effect; inactive = no such curve, though single readings can be large or run the other way; also: the source files actives as falling curves though it sought activators and does not explain the sign; nearly all actives have a fitted effect of over 65% in size
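Purified B. subtilis ClpP, 10 microg/mL final in Tris/HCl pH8 with KCl, BSA, glycerol and Tween-20, cleaved an Abz/nitrotyrosine-quenched decapeptide. Fluorescence (ex 320, em 430) was read at 0 and 20 min at room temperature. Delta was normalized to 5.8 microM ADEP and DMSO/no-enzyme controls.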
Large screens that a line does not name were inactive. Unless noted, calls follow the shape of the dose curve; as a rule, active = well fitted inhibition curve with a large enough effect; inconclusive = small, poorly fitted or top-dose-only effect; inactive = flat fitted curve, though single readings scatter.

O=S(=O)(c1c(F)cccc1F)N(CCc1ccc(F)cc1)C[C@@H](O)COCc1ccccc1	DT40 TDP1 no CPT inconclusive, TDP1 cell CPT inconclusive
CCC1Oc2ccc(C)cc2N(CC(=O)NCc2ccco2)C1=O (centres undefined)	DT40 TDP1 no CPT inconclusive
C=CCN(C(=O)CSc1nc2ccsc2c(=O)n1Cc1ccc(C(=O)O)cc1)c1ccccc1	none
COc1ccc(S(=O)(=O)N(C)C)cc1NC(=O)c1ccc2c(c1)OCCO2	IL1B secr inh -57
O=C(Nc1nnc([C@H]2C[C@H](O)[C@@H](CO)O2)s1)c1cccc(C(F)(F)F)c1	none
Cc1oc(-c2cccc(Br)c2)nc1Cn1c(SCc2cccc(F)c2)nc2cccnc21	DT40 TDP1 no CPT 21µM, TDP1 cell CPT inconclusive, ClpP mod inconclusive (no result: DRD3 antagonist, IL1B secr inh)
CC(C)Cn1c(N)c(C(=O)CSc2nc3ccccc3n2C)c(=O)n(C)c1=O	DRD3 antagonist -54
Cc1ccc(-c2nc(SCC(=O)NCC3CCCO3)c(-c3ccc(C)cc3)[nH]2)cc1 (centres undefined)	DRD3 antagonist inconclusive, DT40 TDP1 no CPT inconclusive, TDP1 cell CPT inconclusive, ClpP mod 25µM
Cc1c([N+](=O)[O-])cc(N2C(=O)C=CC2=O)cc1[N+](=O)[O-]	DT40 TDP1 no CPT 1.6µM, TDP1 cell CPT 0.73µM
O=C(CN1C(=O)NC2(CCc3ccccc32)C1=O)c1ccc(F)c(F)c1 (centres undefined)	DT40 TDP1 no CPT inconclusive
O=C(CCc1ccccc1)NCCc1csc(-c2cccc(F)c2)n1	DT40 TDP1 no CPT 18µM, TDP1 cell CPT inconclusive (no result: DRD3 antagonist, IL1B secr inh)
Fc1cccc(NC(=S)Nc2cccnc2)c1	DT40 TDP1 no CPT inconclusive (no result: ClpP mod)
Cc1ccc(C(NC(=O)N2CCOCC2)=C(Cl)Cl)cc1F	DT40 TDP1 no CPT 16µM, IL1B secr inh -101, TDP1 cell CPT 6.5µM
C=CCn1c(-c2cccnc2Cl)nc2ccccc21	none (no result: ClpP mod)
CCC(C)[C@H]1CNCCN1CCc1cc(C(F)(F)F)cc(C(F)(F)F)c1 (some centres undefined)	DT40 TDP1 no CPT 18.4µM, IL1B secr inh -66.1, TDP1 cell CPT inconclusive
Cc1cccc2c1cnn2C(=O)CCC(=O)N1CCC(C)CC1	DRD3 antagonist -57
COc1ccc(CC2(CO)CCN(C(C)COc3ccccc3)CC2)cc1 (centres undefined)	DRD3 antagonist inconclusive, DT40 TDP1 no CPT inconclusive, IL1B secr inh inconclusive, TDP1 cell CPT inconclusive (no result: ClpP mod)
COCCNC(=S)N1CCCN(c2nc3cc(C)ccc3cc2C#N)CC1	DT40 TDP1 no CPT inconclusive, TDP1 cell CPT inconclusive
OCCC1CN(C2CCN(c3ccccc3F)CC2)CCN1Cc1ccccc1 (centres undefined)	DRD3 antagonist -103
Cc1cccc(-c2ccc(O)cc2CN2CCN(c3ncc(Cc4ccccc4)cn3)CC2)c1	DT40 TDP1 no CPT 21µM, TDP1 cell CPT inconclusive
CC(CCc1ccccc1)NC(=O)CN(C)Cc1ccc(F)cc1 (centres undefined)	DT40 TDP1 no CPT inconclusive (no result: ClpP mod)
COc1ccccc1NC(=S)NCc1ccc2c(c1)cc(C)n2C	DT40 TDP1 no CPT 23µM, TDP1 cell CPT 16µM (no result: ClpP mod)
O=C(NCCN1CCOCC1)c1ccc2c(c1)N(Cc1ccc(F)cc1)C(=O)CS2	none
COc1ccc(N2CCN(CCCn3cnc4c(SC)ncnc43)CC2)cc1	DT40 TDP1 no CPT inconclusive, TDP1 cell CPT inconclusive
C/C(=N/NC(=O)c1ccc(Br)o1)C(C)C	ClpP mod inconclusive
NC(=O)C(c1ccc(Cl)cc1)c1ccc(Sc2ccc(Cl)cc2)nn1 (centres undefined)	DT40 TDP1 no CPT 16.4µM, IL1B secr inh inconclusive, TDP1 cell CPT inconclusive
Cc1ccc(NC(=O)CSCC(=O)N(C)Cc2c(F)cccc2Cl)cc1	DRD3 antagonist inconclusive, DT40 TDP1 no CPT 26µM, TDP1 cell CPT 18µM
Cc1cc(N2CCN(C(=O)c3ccco3)CC2)n2nc(C)c(-c3ccccc3)c2n1	DT40 TDP1 no CPT 23µM, IL1B secr inh inconclusive, TDP1 cell CPT 23µM
C/C=C(/C)C(=O)OC1c2c(ccc3ccc(=O)oc23)OC(C)(C)C1OC(=O)/C(C)=C\C (centres undefined)	DT40 TDP1 no CPT inconclusive, TDP1 cell CPT inconclusive
Cn1c(CCc2ccc(N)cc2)nc2ccccc21	DRD3 antagonist -51.3, DT40 TDP1 no CPT inconclusive, TDP1 cell CPT inconclusive
CCOc1cc(CNc2ccc(O)cc2)ccc1OCc1ccc(Cl)cc1Cl	DT40 TDP1 no CPT 15µM, IL1B secr inh -106, TDP1 cell CPT 15µM

Assay outcomes deposited in PubChem BioAssay by National Center for Advancing Translational Sciences (NCATS).
